A549 tox – Nrf2 qHTS screen for inhibitors: counterscreen for cytotoxicity | A549 ARE-Fluc cells, CellTiter-Fluor viability, 18-24 h | Potency, µM (titrated, usually from 46 µM), for inactives: at the top dose activity change, negative = cytotoxicity, most hits filed as inhibitors | hit rate 0.16% among 390,000; also: % is scaled to controls: 0 for no effect and ±100 for the full control effect
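A549 ARE-Fluc cells in 5% FBS OPTI-MEM, 5000 cells/well, rested 2 h then exposed to compounds in concentration-response for 18-24 h at 37 °C. Viability by CellTiter-Fluor fluorescence (Ex 405/Em 525) after 30 min; luciferase luminescence (BugLite, 15 min, RT) read afterwards.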
Nrf2 inh – Nrf2 qHTS screen for inhibitors; A549 ARE-Fluc reporter, luciferase luminescence, 18-24 h; Potency, µM (doses to about 46 µM), without a hit: top-dose activity change, negative = inhibition, most hits filed as inhibitors; hit rate 2.1% among 360,000; AID 504444, 2011; also: % is scaled to controls: 0 for no effect and ±100 for the full control effect; nearly all actives have a fitted effect of over 60% in size
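Nrf2 activity is the BugLite luminescence, read 15 min after reagent at room temperature, following CellTiter-Fluor cytotoxicity readout (30 min, 37C). Compound titrations were applied for 18-24 h to 5000 A549 ARE_Fluc cells/well in 5% FBS OPTI-MEM.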
ELG1 DNA repair – qHTS screen for small molecules that inhibit ELG1-dependent DNA repair in human embryonic kidney (HEK293T) cells expressing luciferase-tagged ELG1 | hit rate 2.3% among 330,000 | HEK293T ELG1-luciferase reporter, luminescence, 16 h; DNA damage induced by 5-fluorouridine | Potency, µM (series often up to 46.1 µM), inactives show top-dose activity change, negative = inhibition, most hits filed as inhibitors; also: % is scaled to controls: 0 for no effect and ±100 for the full control effect; nearly all actives have a fitted effect of over 55% in size
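Quantitative HTS, concentration-response format. 2,000 cells/well co-treated with 5-fluorouridine and compound, 16 hr in 5% CO2 at 37 °C; ONE-Glo luminescence read after 30 min.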
Nrf2 activator – qHTS of Nrf2 Activators | AREc32 ARE-luciferase reporter (MCF7-derived line), luminescence, 24 h | Potency, µM (series often up to 46.1 µM), for inactives: at the highest dose activation, hits mostly activators | hit rate 0.31% among 410,000 | AID 624171, 2012; also: % of control where 0% means no effect; nearly all actives have a fitted effect of over 65% in size
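Quantitative high-throughput format: AREc32 reporter cells, 1000 per well, received compound by pin transfer and were incubated 24 hr at 37 deg C, 5% CO2, before Steady-Glo luminescence detection.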
* = called active by the depositor; ? = inconclusive; · = no result given. Compounds with a hit are over-represented: about 3.7% of the library has one in this group of screens. Calls follow the shape of the dose curve; as a rule, active = well fitted curve in the direction sought with a large enough effect; inconclusive = small, poorly fitted or top-dose-only effect, or another doubt; inactive = no such curve, though single readings can be large; an effect the other way counts as inactive or inconclusive. Potency is read from the fitted curve at half-maximal effect.

SMILES	A549 tox	Nrf2 inh	ELG1 DNA repair	Nrf2 activator
CC(Oc1ccccc1)C(=O)Nc1ccc(NC(=O)c2ccccc2)cc1 (configuration not stated)	6.6%	-3.5%	9.7%	0.0%
Cc1ccc(Cn2c(SCc3ccc(C(=O)NC4CCCCC4)cc3)nc3ccncc32)cc1	-16.5%	20.6µM*	·	3.8%
CCN(CC)S(=O)(=O)c1ccc(-c2ccc(S(=O)(=O)N(CC)CC)cc2)cc1	-15.4%	?	6.51µM*	0.0%
O=C(Nc1ccc(NC(=S)NC(=O)c2ccccc2Cl)cc1)c1cccc(Cl)c1	2.2%	18.4µM*	·	4.8%
Cc1ccccc1Cn1cc(NC(=O)c2cc3nc(-c4ccco4)cc(C(F)(F)F)n3n2)cn1	-2.4%	?	6.51µM*	-0.4%
Cc1ccc2nsnc2c1NC(=O)c1ccc([N+](=O)[O-])cc1	-13.7%	?	16.4µM*	2.8%
COc1ccc(NC(=O)CC2Nc3cccc4cccc(c34)NC2=O)cc1 (configuration not stated)	3.3%	-8.7%	23.1µM*	-0.5%
Cc1cc(NC(=O)CSc2ncnc3sccc23)no1	5.6%	-4.7%	-5.9%	8.4%
COc1ccc2nc(NCCCNC(=O)c3cc(OC)c(OC)c(OC)c3)c(C#N)cc2c1	·	-25.6%	15.8µM*	0.1%
O=C(CCC1CCCCC1)NC1CCCCC1	-5.0%	15.6%	23.0%	0.0%
COc1ccc(CNC(=O)[C@@H](C)NC(=O)C2CCN(C(=O)[C@@H](N)CCSC)CC2)cc1	-14.2%	2.8%	29.0%	-0.2%
CC1(C)CC(=O)C2=C(C1)NC(SCC(=O)Nc1ccccc1)=C(C#N)C2c1ccco1 (configuration not stated)	-23.1%	?	?	4.9%
CS(=O)(=O)c1ccccc1-c1nnc(NC(=O)c2ccc(S(=O)(=O)N3CCCC3)cc2)o1	1.1%	-4.6%	7.0%	-0.7%
O=C(CN1CCN(Cc2ccccc2Cl)CC1)N=Nc1c(O)[nH]c2ccccc12	0.4%	?	20.6µM*	2.2%
Clc1ccc(-c2nnc(Sc3nc4ccccc4o3)c3ccccc23)cc1	-26.4%	18.4µM*	?	?
Cc1n[nH]c(C)c1S(=O)(=O)N(CC(=O)Nc1ccc(C(F)(F)F)cc1)c1ccc(C(C)C)cc1	-24.9%	?	·	-4.4%
NC(Cc1ccc(Cl)cc1)c1csc(Nc2cc(NCCCO)ncn2)n1 (configuration not stated)	·	·	·	4.2%
COc1ccccc1NC(=O)CC(c1ccc(OC(C)C)cc1)c1ccccc1OC (configuration not stated)	-0.9%	-16.7%	8.2µM*	0.0%
O=C(Cn1ncc(Cl)c(Cl)c1=O)N1CCOCC1	?	86.7%	?	11.2µM*
COC(=O)C1C(=O)C2=C(CC1C)NC(C)=C(C(=O)OCCOc1ccccc1)C2c1ccc(C)o1 (configuration not stated)	-1.9%	?	23.1µM*	0.1%
CN1C(=O)[C@H]2[C@@H](c3ccc(C(F)(F)F)cc3)N[C@]3(CCCN(Cc4cccn4C)C3=O)[C@H]2C1=O	·	·	·	2.8%
COC(=O)c1scc(C)c1NC(=O)C(Cl)c1ccccc1 (configuration not stated)	2.3%	3.5%	-8.4%	12.6µM*
CCOC(=O)c1sc(NC(=O)c2ccoc2C)c(C(N)=O)c1C	-6.3%	?	8.2µM*	0.9%
CCCCNC(=O)C1(C)CCCCN1Cc1ccc(OCc2ccccc2)cc1 (configuration not stated)	·	·	·	5.8%
O=C(O)Cn1ccc2cc(S(=O)(=O)N3CCCCC3)ccc21	·	·	·	-0.4%
Cc1ncc(CO)c(/C=N/NC(=O)c2cc(Br)ccc2O)c1O	-12.6%	?	16.4µM*	-0.6%
Cc1ccc2c(c1)N(C(C)C(=O)NCc1ccc3c(c1)OCO3)C(=O)CO2 (configuration not stated)	0.0%	-1.9%	-0.3%	-0.1%
COc1ccc(/C=N/NC(=O)c2ccn[nH]2)cc1COc1ccc([N+](=O)[O-])c(C)c1	-11.1%	?	?	3.2%

Screening data: PubChem BioAssay, National Center for Advancing Translational Sciences (NCATS)
